The text below walks through data of PubChem BioAssay AID504832 (National Center for Advancing Translational Sciences (NCATS), 2011).

Screen size: about 310,000 compounds; about 18,000 (5.8%) were called active. Inconclusive results (about 22%) are left out. The full list was thinned out, with actives kept by preference. Unmarked numbers belong to inactive results. Calls come from the whole dose curve; as a rule, active = well fitted inhibition curve with a large enough effect; inconclusive = small, poorly fitted or top-dose-only effect, or another doubt; inactive = no such curve, though single readings can be large or run the other way.
% is set by controls: 0 for no effect and ±100 for the full control effect; potency is the fitted concentration of half-maximal effect.

The nature of this assay: Primary qHTS for delayed death inhibitors of the malarial parasite plastid, 48 hour incubation. Conditions: P. falciparum luciferase growth in erythrocytes; series mostly up to 28.7 µM; activity change, negative = inhibition: at the top concentration. In outline:
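Cell-based growth assay: transgenic P. falciparum expressing firefly luciferase, cultured in red cells within RPMI 1640 containing 0.5% w/v Albumax, 24 mM bicarbonate and gentamycin. A drop in luciferase activity indicates inhibition.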
(Quantitative high-throughput screening tests each substance at several concentrations.)
`O=C(Nc1ccc2c(c1)CCC2)c1cccc(S(=O)(=O)Nc2ccccc2Cl)c1`: the “activity change, negative = inhibition” value was -1.32%.
Turning to `CC(C)c1ccc2c(c1)c(SC(C)(C)C)c(CC(C)(C)C(=O)O)n2Cc1ccc(Cl)cc1`, the Potency is 8.28 µM (active).
Take `CCOc1cc(N2CCOCC2)c(OCC)cc1NC(=O)C1=NN(c2cccc(C)c2)C(=O)CC1`: the “activity change, negative = inhibition” value is 10.1%.
`Cc1ccc(Cn2c(C)nc3c(c2=O)c2nc4ccccc4nc2n3Cc2ccco2)cc1`: the Potency is 5.86 µM (active).
Regarding `Cc1cccnc1CCNC(=O)C1CCC(=O)N(Cc2cccc(F)c2)C1` (stereo unspecified), the “activity change, negative = inhibition” value is 7.78%.
Consider `CN(CCOc1ccc(Br)cc1)CC(=O)Nc1cccc(S(=O)(=O)NC2=NCCC2)c1`, for which the “activity change, negative = inhibition” value is -18.4%.
As to `COc1ccc(NC(=S)NCc2cccs2)c(OC)c1`, the “activity change, negative = inhibition” value was -9.21%.
Take `Cc1ccc(-c2nnc(Nc3ccc(C(=O)N(C)C)cc3)c3ccccc23)cc1S(N)(=O)=O`: the Potency was 9.28 µM (active).
Take `CCN(CC)CCC(c1cc(OC)c(OC)c(OC)c1)c1c(OC)cc(OC)c2c(-c3ccccc3)cc(=O)oc12` (stereo unspecified): the Potency was 3.29 µM (active).
Regarding `CCOC(=O)c1sc(=NC(=O)c2ccc(Br)cc2)n(C)c1C`, the “activity change, negative = inhibition” value is 40.3%.
On to `O=C(c1ccc(-n2cnnn2)cc1)N1CCN(C(c2ccccc2)c2ccccc2)CC1`, for which the Potency was 2.62 µM (active).
Still for that read-out and setting: the result for `COc1ccc(CN(C(=O)CSc2nnc(-c3ccc(OC)c(OC)c3)o2)c2ccc(F)cc2)cc1` reads 9.28 µM (active).
With `COc1ccc(OCc2cc(C(=O)NCC3(C)COC3)no2)c(Cl)c1`, the “activity change, negative = inhibition” value is 36.9%.
Regarding `CC(C)(C)N(Cc1ccccc1)C(=O)c1ccncc1`, the “activity change, negative = inhibition” value was 11.2%.
Turning to `CN(Cc1cccc2ncccc12)C(=O)CC1C(=O)NCCN1Cc1ccc(F)cc1` (stereo unspecified), the “activity change, negative = inhibition” value is -6.35%.
As to `CCOc1ccc(NC(=O)CCC(=O)N/N=C/c2ccc([N+](=O)[O-])s2)cc1`, the Potency is 11.7 µM (active).
As for `CN(CC(=O)Nc1ccc(F)c(F)c1F)C(=O)Cn1cnc2c1c(=O)n(C)c(=O)n2C`, the “activity change, negative = inhibition” value was 4.25%.
Turning to `CCOC(=O)c1c(C)[nH]c(C)c1S(=O)(=O)NCCCc1ccco1`, the “activity change, negative = inhibition” value was -0.529%.
As for `Cc1cc(CNC(=O)c2cccc([N+](=O)[O-])c2)c2ccccc2n1`, the “activity change, negative = inhibition” value was 36.5%.
On to `O=C(NC(=S)N1CCCCC1c1cccnc1)c1ccccc1` (stereo unspecified), for which the “activity change, negative = inhibition” value is 0.637%.
In the case of `CCCCOc1ccc(N(CC(=O)NCC2CCCO2)C(=O)CCC(=O)Nc2cc(C)ccn2)cc1` (stereo unspecified), the Potency was 9.28 µM (active).
As to `O=[N+]([O-])c1ccc2c(c1)Nc1nc3ccccc3nc1N2`, the “activity change, negative = inhibition” value was 129%.
Consider `Cc1cccc(NC(=O)c2sc3nc(N4CCOCC4)c4c(c3c2N)CCCC4)c1`, for which the “activity change, negative = inhibition” value was 24.7%.
Consider `Nc1cc(N)nc(SCc2cccc(F)c2)n1`, for which the “activity change, negative = inhibition” value is 59.5%.
On to `CN(CC(=O)NCc1ccc(Cl)cc1)S(=O)(=O)c1cccs1`, for which the “activity change, negative = inhibition” value is 23.9%.
As to `COCCNC(=O)c1ccc(S(=O)(=O)c2ccc(Cl)cc2)c(NC(C)=O)c1`, the activity change, negative = inhibition is 0.449% [at 0.00184 µM].
Same read-out and setting: the same measure for `CC1(C)O[C@@H]2[C@H](O1)[C@@H](COS(=O)(=O)O)O[C@H]2n1ccc(=O)[nH]c1=O`: 26.7%; for `CC1CCN(C(=O)CCc2nnc3ccc(NCc4ccco4)nn23)CC1`: 0%; for `COCCNC(=O)COc1ccc(C)c(C)c1`: 39.1%.
For the compound `Cc1cccc(NC(=S)NC(=O)c2ccc(Br)o2)c1`, the “activity change, negative = inhibition” value was 29.3%.
Take `CN(C)CCCNC(=S)N1CCC(c2nc3ccccc3[nH]2)CC1`: the “activity change, negative = inhibition” value is -3.56%.
Same read-out and setting: the same measure for `CCOC(=O)c1ccc(NC(=O)C2CC(=O)N(c3ccc4c(c3)OCCO4)C2)cc1` (stereo unspecified): -24.2%.
The same measure, in the same setting: the same measure for `COc1ccc(CNC(=O)CN2CCC(n3nnc4cc(F)ccc43)CC2)cc1`: -23.1%.
In the case of `O=C(CN1CCN(c2cccc(Cl)c2)CC1)Nc1ccc(S(=O)(=O)N2CCOCC2)cc1`, the Potency is 10.4 µM (active).
Turning to `Cc1nnc(N/N=C/C2CC=CCC2)[nH]c1=O` (stereo unspecified), the “activity change, negative = inhibition” value was 1.81%.
`CN(CC(=O)Nc1ccc(Cl)cc1)C(=O)c1ccc(COc2ccccc2)cc1`: the “activity change, negative = inhibition” value was 10.9%.
The same measure, in the same setting: the result for `C/C=C/C(=O)OCc1csc(CC(=O)Nc2ccccc2C)n1` reads 24.7%; that for `CC(=O)c1cccc(NC(=O)c2cc(C)nn2-c2ccccc2)c1`, -2.83% [at 0.00184 µM].
For the compound `CC(=O)Nc1ccc(-c2csc(NC(=O)Nc3ccccc3)n2)cc1`, the “activity change, negative = inhibition” value is -5.54%.
On to `Cn1c(SCC(=O)Nc2ccc(N3CCOCC3)cc2)nnc1C(F)(F)F`, for which the “activity change, negative = inhibition” value is -10.4%.
For the compound `S=C(NCC1CCCO1)N1CCN(c2ccc(Cl)c(Cl)c2)CC1` (stereo unspecified), the “activity change, negative = inhibition” value was -30.4%.
The same measure, in the same setting: the same measure for `Cc1onc(C(=O)Nc2ccc3c(c2)OCO3)c1[N+](=O)[O-]`: -3.19%; for `CCc1cccc(NC(=S)N(CCN(C)C)C2CCN(C(C)C)CC2)c1`: -29.2% [at 0.00184 µM].
As for `CC(NC(=O)c1ccccc1F)c1cccc2ccccc12` (stereo unspecified), the “activity change, negative = inhibition” value is -5.39%.
Take `Cc1ccc(NC(=O)Cn2c(C)csc2=O)cc1`: the “activity change, negative = inhibition” value was 12.8%.
Same read-out and setting: the same measure for `COc1ccc(-n2ncc3c(SCC(=O)NNC(C)=O)ncnc32)cc1`: 50.2%.
As for `Cn1c(=N)n(CC(O)c2ccccc2)c2ccccc21` (stereo unspecified), the “activity change, negative = inhibition” value is 80.1%.
For the compound `COc1ccc(C(=O)NCc2nnc(SCC(=O)Nc3cccc(OC)c3)o2)cc1`, the “activity change, negative = inhibition” value is 15.9%.
On the same count and under the same terms, the same measure for `COc1ccc(C(=O)Nc2ccc(C3(C#N)CCCC3)cc2)cc1OC`: 76%; for `Cc1ccn(CCC(=O)N2c3ccccc3CC2C)n1` (stereo unspecified): -0.0677%.
Regarding `CCOc1ccc(S(=O)(=O)N2CCN=C2Cc2ccccc2)cc1C`, the “activity change, negative = inhibition” value is 3.8%.
